# Bioassay records: PubChem BioAssay, Broad Institute
# C diff HTS: C. difficile growth inhibitors, primary screen, HTS | growth activity, negative = inhibition, % at 16 µg/mL (by protocol) | Clostridium difficile clinical isolate growth, OD600, 24 h; stronger effect = lower value | 86,000 tested, 0.25% active;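 active means mean growth activity at or below -80% and every replicate also at or below -80%; inconclusive means mean at or below -80% but some replicate above -80%; inactive means mean growth activity above -80%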;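 further: 0% = DMSO wells and -100% = levofloxacin 16 µg/mL wells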
# Pf Dd2 inh: P. falciparum Dd2 growth inhibitors, primary screen, SYBR Green fluorescence, single dose replicates; 72 h; stronger effect = lower value; activity change, % at 10 µM; 94,000 tested, 2.3% active; in the data active means activity change below about -80%; inconclusive means no clear call, values can overlap the other calls
# T cruzi growth-1: T. cruzi intracellular proliferation inhibitors, primary screen, cell-based, beta-gal Tulahuen parasites, NIH3T3 host, luminescence; inhibition, % at 8.34 µM; T. cruzi beta-gal in NIH3T3, GalScreen luminescence, 90 h; 77,000 tested, 5.9% active;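 active means mean inhibition above about 93%, with at least 55% of replicates each passing it, limit read from the data, passing the limit was not always enough; inconclusive means only one of those two conditions holds; inactive means neither condition holds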
# T cruzi growth-2: T. cruzi intracellular proliferation inhibitors, confirmation, cell-based, NIH3T3 host, beta-gal parasite, luminescence, cherry-pick; shares compounds with T cruzi growth-1; 5,600 tested, 72% active; T. cruzi beta-gal in NIH3T3, GalScreen luminescence, 90 h; inhibition, % at 8.35 µM;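 active means mean replicate inhibition above about 95% and at least 55% of replicates individually reaching it, limit read from the data; inconclusive means only one of the two criteria is met; inactive means neither criterion is met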
# T cruzi growth-3: inhibitors of intracellular T. cruzi replication, confirmation, NIH3T3 host cells, beta-gal parasites, cherry-pick, set 2 | shares compounds with T cruzi growth-1 | inhibition, % at 2.09 µM | T. cruzi beta-gal in NIH3T3, GalScreen luminescence, 90 h | 5,600 tested, 21% active;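 active means mean inhibition above about 95%, with at least 55% of replicates also reaching it, limit read from the data; inconclusive means meets just one of the two conditions; inactive means meets neither condition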;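 further: plate controls were neutral control median for no effect and positive control median for full effect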
# NIH3T3 tox: cytotoxicity in mouse NIH/3T3 fibroblasts, confirmation, cytotoxicity control for T. cruzi proliferation inhibitor project, cell-based, cherry-pick, single point | shares compounds with T cruzi growth-1 | 5,600 tested, 14% active | cytotoxicity (signal decrease), % at 8.35 µM | NIH/3T3 viability, CellTiter-Glo ATP luminescence, 90 h;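 active means mean signal decrease across replicates above about 35% based on untreated-well scatter, with enough replicates individually passing, limit read from the data; inconclusive means no rule stated though some were filed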;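 further: 0% = median of neutral control wells and 100% = median of positive control wells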
# NIH3T3 tox 2: NIH/3T3 fibroblast cytotoxicity, confirmation, cytotoxicity control, cell-based, cherry-pick, single point, set 2; shares compounds with T cruzi growth-1; NIH/3T3 viability, CellTiter-Glo ATP luminescence, 90 h; inhibition, % at 24.9 µM; 5,600 tested, 56% active; AID 651744, 2012;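 active means mean loss of cell viability signal at or above a set limit, and enough replicates individually reaching it; inconclusive means meets only the mean limit or only the replicate share; inactive means meets neither condition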;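 further: 0% = median of neutral control wells and 100% = median of positive control wells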
# * = called active by the depositor; ? = inconclusive; nt = not tested or not shown. Compounds with a hit are over-represented: about 6.7% of the library has one in this group of screens.
SMILES,C diff HTS,Pf Dd2 inh,T cruzi growth-1,T cruzi growth-2,T cruzi growth-3,NIH3T3 tox,NIH3T3 tox 2
COc1ccc2c3c(n(C)c2c1)[C@H](CO)N(Cc1ccc2c(c1)OCO2)CC31CCN(C(=O)c2ccc3c(c2)OCO3)CC1,9.4,?,nt,nt,nt,nt,nt
C[C@H](CO)N1C[C@H](C)[C@H](CN(C)C(=O)C2CCC2)Oc2cc(C#CCN(C)C)ccc2S1(=O)=O,-2.6,-20.0,?,113.7*,97.6*,-10.0,3.0
O=C(C[C@@H]1C[C@H]2c3cc(NS(=O)(=O)c4ccccc4)ccc3O[C@H]2[C@@H](CO)O1)N1CCOCC1,-8.4,-2.1,46.3,nt,nt,nt,nt
N#C[C@@H]1N[C@@H](CO)[C@@H]1c1ccc(-c2ccccc2F)cc1,-2.7,21.4,?,11.1,-6.5,-5.6,-0.2
Cc1noc(C)c1S(=O)(=O)N(C)C[C@H]1OCCCC[C@@H](C)Oc2ccc(NS(=O)(=O)c3ccc(F)cc3)cc2C(=O)N([C@@H](C)CO)C[C@H]1C,-16.0,-39.6,96.9*,103.1*,81.2,-16.0,8.3
C[C@@H]1CN([C@H](C)CO)C(=O)c2cccc(NC(=O)NC3CCCCC3)c2O[C@H]1CN(C)Cc1ccc(Oc2ccccc2)cc1,-3.2,-11.2,?,98.4*,107.7*,-13.8,104.4*
C[C@H](CO)N1C[C@H](C)[C@@H](CN(C)Cc2cccc(F)c2)Oc2cc(C#Cc3ccccn3)ccc2S1(=O)=O,-3.4,-38.0,116.8*,94.0,111.5*,-35.0,8.1
C[C@@H]1CN([C@H](C)CO)C(=O)c2cc(NS(=O)(=O)c3ccc(F)cc3)ccc2O[C@@H](C)CCCCO[C@H]1CN(C)C(=O)C1CCCCC1,-7.1,-61.0,?,101.0*,63.4,-7.3,-6.1
COc1ccccc1C#Cc1ccc2c(c1)[C@H]1[C@H](CCN1C(=O)c1ccccc1)[C@H](CO)N2,2.0,-4.4,100.3*,106.3*,84.0,30.5,82.7*
CCS(=O)(=O)N1CCC2(CC1)CN(S(=O)(=O)c1ccc(C)cc1)[C@@H](CO)c1[nH]c3cc(OC)ccc3c12,0.1,-89.5*,nt,nt,nt,nt,nt
C[C@@H]1CN([C@@H](C)CO)C(=O)CCCn2cc(nn2)CO[C@@H]1CN(C)C(=O)Nc1ccccc1,6.6,1.8,?,38.2,-0.3,-13.9,-1.4
N#C[C@@H]1[C@@H](c2ccc(C#Cc3cccc(F)c3)cc2)[C@@H](CO)N1C(=O)C1CCCC1,-1.5,-24.7,100.4*,107.4*,65.0,8.6,63.6*
CNC[C@H]1Oc2cc(-c3ccccc3F)ccc2S(=O)(=O)N([C@@H](C)CO)C[C@@H]1C,-0.7,-51.4,nt,nt,nt,nt,nt
Cc1noc(C)c1NC(=O)N(C)C[C@H]1Oc2c(NC(=O)Nc3ccccc3)cccc2C(=O)N([C@H](C)CO)C[C@H]1C,nt,12.0,20.6,nt,nt,nt,nt
C[C@H](CO)N1C[C@H](C)[C@@H](CN(C)S(=O)(=O)c2ccc(F)cc2)Oc2ncc(-c3ccncc3)cc2C1=O,-3.5,-67.9,27.0,nt,nt,nt,nt
C[C@H]1CN([C@@H](C)CO)C(=O)c2cccc(NC(=O)CCCCCC(=O)Nc3ccccc3N)c2O[C@@H]1CN(C)C(=O)Nc1ccccc1,-2.3,-33.6,nt,nt,nt,nt,nt
C[C@H]1CN([C@@H](C)CO)C(=O)Cc2cc(NC(=O)Nc3ccc(C(F)(F)F)cc3)ccc2O[C@@H]1CN(C)C(=O)Nc1ccc(F)cc1,-2.0,-74.0,3.6,nt,nt,nt,nt
COc1ccc2c3c([nH]c2c1)[C@H](CO)N(Cc1nccs1)CC31CN(C(=O)C2CCC2)C1,1.9,-18.4,nt,nt,nt,nt,nt
COCC(=O)N(C)C[C@@H]1Oc2ncc(C#C[C@@H](C)O)cc2C(=O)N([C@@H](C)CO)C[C@H]1C,-5.1,nt,11.1,nt,nt,nt,nt
O=C(C[C@@H]1CC[C@@H]2[C@H](COC[C@@H](O)CN2Cc2cccc(-c3ccncc3)c2)O1)N1CCOCC1,0.9,24.7,41.6,nt,nt,nt,nt
CCS(=O)(=O)N1CCCCN2[C@@H](CO)[C@@H](c3ccc(-c4ccccc4F)cc3)[C@@H]2C1,-4.8,-43.4,105.7*,89.6,16.2,10.8,57.2*
CCCNC(=O)N1CC2(C1)CN(C(=O)CC1CC1)[C@H](CO)c1c2c2ccc(OC)cc2n1C,-3.2,17.9,nt,nt,nt,nt,nt
Cc1ccc(S(=O)(=O)Nc2ccc3c(c2)C(=O)N([C@@H](C)CO)C[C@H](C)[C@@H](CN(C)CC2CC2)OCCCC[C@H](C)O3)cc1,2.0,-76.3,30.3,nt,nt,nt,nt
C[C@@H]1CN([C@H](C)CO)C(=O)c2cc(NC(=O)Nc3ccc(F)cc3)ccc2O[C@@H]1CN(C)Cc1ccc(Oc2ccccc2)cc1,69.2,-14.0,?,95.7*,30.5,33.9,106.4*
Cn1cnc(S(=O)(=O)N2CCCCN3[C@H](CO)[C@@H](c4ccc(-c5cccc(F)c5)cc4)[C@H]3C2)c1,-11.8,18.6,39.7,nt,nt,nt,nt
SMILES,C diff HTS,Pf Dd2 inh,T cruzi growth-1,T cruzi growth-2,T cruzi growth-3,NIH3T3 tox,NIH3T3 tox 2
COCC(=O)N1CC2(C1)CN(C(=O)Nc1ccccc1F)[C@H](CO)c1c2c2ccc(OC)cc2n1C,nt,-9.8,nt,nt,nt,nt,nt
CN(C)CC(=O)N1CCCCN2[C@@H](CO)[C@@H](c3ccc(/C=C/c4ccccc4)cc3)[C@@H]2C1,39.3,-77.7,102.3*,98.8*,113.3*,120.1*,104.2*
C[C@@H]1CN([C@@H](C)CO)C(=O)CCCn2cc(nn2)CO[C@H]1CN(C)C(=O)c1ccc(N2CCN(C)CC2)cc1,-2.4,-1.9,?,35.0,5.1,-23.0,1.3
O=C(C[C@@H]1CC[C@@H]2[C@H](COC[C@H](O)CN2Cc2ccc(Oc3ccccc3)cc2)O1)Nc1nccs1,41.8,-1.6,133.1*,100.4*,-0.2,-24.7,11.1
CCC(=O)N1CC2(CCN(S(C)(=O)=O)CC2)c2c(n(C)c3cc(OC)ccc23)[C@H]1CO,5.1,19.4,nt,nt,nt,nt,nt
COc1ccc2c3c(n(C)c2c1)[C@@H](CO)N(C(=O)Nc1ccc(F)cc1)CC31CN(Cc2ccccn2)C1,-3.2,-56.8,nt,nt,nt,nt,nt
C[C@@H]1CN([C@@H](C)CO)S(=O)(=O)c2ccc(-c3ccc(F)cc3)cc2O[C@@H]1CN(C)C(=O)Nc1ccc(F)cc1,nt,-23.8,123.1*,110.5*,63.2,23.7,61.8*
Cc1ccccc1NC(=O)Nc1ccc2c(c1)C(=O)N(C)[C@H]1CC[C@@H](CC(=O)O)O[C@@H]1CO2,7.9,28.2,10.4,nt,nt,nt,nt
CC(=O)Nc1ccc2c(c1)C(=O)N(C)[C@H]1CC[C@@H](CC(=O)NCC3CC3)O[C@@H]1CO2,-5.7,10.9,-21.0,nt,nt,nt,nt
